Results reported in PubChem BioAssay (NCI).
Compounds without any hit were thinned out: in the full panel of roughly 83,000, 20% have a hit.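 Single-concentration screen, 48 h exposure, 96-well plates. Endpoint: percent growth. Below 10 = active.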 Calls of active or inactive are those of the source.

Each compound was assayed on MDA-MB-468 breast (assay: NCI-60 one-dose screen, 48 h (100 = growth as untreated, 0 = no growth, -100 = all killed)). Conditions: 10 µM unless noted.

Row | SMILES | growth
1 | CN(C)c1ccc(C2(Cl)c3ccccc3N(C)c3ccccc32)cc1 | 50.8% (inactive)
2 | COc1cc(/C=C/C(=O)N2CCN(C(=O)c3cc(OC)c(OC)c(OC)c3)CC2)ccc1OCCCN1C(=O)c2cccc3cccc(c23)C1=O | 102% (inactive)
3 | COc1cc(OC)c(/C=C/C(=O)c2c(OC)cccc2OC)c(OC)c1 | -15.6% (active)
4 | O=S(=O)(c1cc(Cl)ccc1O)c1cc(Cl)ccc1O | 63.1% (inactive)
5 | Clc1ccc2c(NCCCNc3nc(-n4ccnc4)nc4ccccc34)ccnc2c1 | 53.3% (inactive)
6 | CCCCNC(=O)Oc1ccc(/C(=C(\C)c2ccc(OC)cc2)c2ccc(OCCN3CCCCC3)cc2)cc1 | 64.4% (inactive)
7 | Cc1[nH]n(C(N)=S)c(=O)c1N=Nc1ccc(F)c(Cl)c1 | 154% (inactive)
8 | COc1cc(Cc2cc(-c3ccccc3)nn(Cc3ccccc3)c2=O)cc(OC)c1OC | 28.4% (inactive)
9 | c1ccc(CC(NCCNC(Cc2ccccc2)c2ccccc2)c2ccccc2)cc1 (stereo not given) | -32.9% (active)
10 | COc1ccc(-n2c(=O)n(-c3ccc(-c4nc5ccc(F)cc5s4)cc3)c(=O)c3cccnc32)cc1 | 121% (inactive)
11 | O=C(C1CCC1)N1N=C(c2ccc(-n3ccc(C(F)(F)F)n3)cc2)CC1c1ccc[nH]1 (stereo not given) | 106% (inactive)
12 | COc1ccc(NC2=C(Cl)C(=O)C(C)=C(C)C2=O)cc1 | -38.4% (active)
13 | O=C1OCC2=C1C(c1cccc([N+](=O)[O-])c1)c1cc3c(cc1N2CCO)CCC3 (stereo not given) | 4.98% (active)
14 | O=C(CN(C1CCCCC1)C1CCCCC1)Nc1ccc(S(=O)(=O)c2ccc(NC(=O)CN(C3CCCCC3)C3CCCCC3)cc2)cc1 | -55.1% (active)
15 | O=C1C=C[C@]2(C[C@@H](c3cccc(C(F)(F)F)c3)O[C@@H](c3cccc(C(F)(F)F)c3)O2)O1 | -48.8% (active)
16 | COc1ccccc1/C=C1\Oc2ccc(O)c(O)c2C1=O | 101% (inactive)
17 | CNCCCNCCCCNCCCN1C(=O)c2ccc3c4c(ccc(c24)C1=O)C(=O)N(CCCNCc1ccccc1OC)C3=O | 28.6% (inactive)
18 | CCOC(=O)C1=C(C(=O)OCC)N(c2cc(OC)c(OC)c(OC)c2)C(N)=C(C#N)C1c1cc(=O)[nH]c2ccccc12 (stereo not given) | 92% (inactive)
19 | O=C(CCc1ccccc1)N1CCN(C(=O)CCc2ccccc2)CC1 | 111% (inactive)
20 | O=C1CC(C(F)(F)F)Cc2nc3ccc(Br)cc3cc21 (stereo not given) | 94.8% (inactive)
21 | O=c1c2c(=NCCCN3CCCC3)cc3c(=O)n(CCCN4CCCC4)c(=O)c4c(NCCCN5CCCC5)cc(c(O)n1CCCN1CCCC1)c2c4-3 | -62.2% (active)
22 | COc1ccc(C(=O)/C=C/c2c[n+](=O)c3ccc(F)cc3n2[O-])cc1 | 101% (inactive)
23 | COc1ccc(-c2nc(SCC(C)C)nc(Nc3ccccc3)c2C#N)cc1 | 80.7% (inactive)
24 | Fc1ccc2[nH]cc(-c3nc(-c4c[nH]c5c(Cl)nccc45)cs3)c2c1 | 9.87% (active)
25 | Clc1ccccc1-c1nc(Nc2nc3ccccc3s2)nc(C(Cl)(Cl)Cl)n1 | -24.6% (active)
